The subject of one assay is FLT1. The conditions noted are these: concentration: 1 μM, replicates: in singlicate; n = 1.
In the case of `N#Cc1c(N2CCOCC2)sc(-c2ccn[nH]2)c1-c1ccc(Cl)cc1`, the “%Inh” value worked out at 0%.

Take `Cn1cc(-c2ccc3c(c2)CCN3C(=O)Cc2ccccc2Cl)c2c(N)ncnc21` [GSK2608885]: the “%Inh” value was found to be 98.8%.

Consider `COc1cc(Nc2nccc(N3CCC(NC(=O)c4cccc(NC(C)=O)c4)C3)n2)cc(OC)c1OC` (centres unmarked) [GSK1379754], for which the “%Inh” value came to 44%. On the same count and under the same terms, for `COc1ccc(S(=O)(=O)NC2CCN(c3cc(C)nc(Nc4cccc(C#N)c4)n3)CC2)cc1.O=C(O)C(F)(F)F` [GSK1653539] the value was 12%; for `COc1cc2c(cc1OCCN1CCN(C)CC1)ncc1c3ccc(C#N)cc3[nH]c21`, 14%.

Take `O=C(Nc1n[nH]c2cc(-c3cccc(F)c3)ccc12)C1CC1` [SB-735464]: the “%Inh” value was found to be 0%.

As for `Cc1cccc(-c2nc(Nc3ccc4ncsc4c3)c3ccccc3n2)n1` [GW867588], the “%Inh” value amounted to 0%. On the same count and under the same terms, the figure for `Nc1nccc(-c2c(-c3ccc(F)cc3)ncn2C2CCN(CC(F)(F)F)CC2)n1` [SB-236560] is 9%; for `COc1ccc(Nc2nccc(N3CCC(NC(=O)Nc4cccc(C(C)=O)c4)C3)n2)cc1` (centres unmarked) [GSK1379731] it is 33%.

The subject of the next assay is FLT3-autoinhibited. The note with it: concentration: 1 μM, replicates: in singlicate; n = 1.
Regarding `O=C(NCCNc1ccnc(Nc2ccc(F)cc2)n1)c1cc2ccccc2s1` [GSK1379874], the “%Inh” value came out at 0%.

As to `Cc1nnc(-c2ccc3occ(-c4ccc(C(C)O)cc4)c3c2)o1` (centres unmarked), the “%Inh” value is 4%. In the case of `NS(=O)(=O)CCc1cccc(Nc2nccc(-c3c(-c4cccc(NC(=O)c5c(F)cccc5F)c4)nn4ccccc34)n2)c1` [GSK336735], the “%Inh” value is reported as 11%. On to `NS(=O)(=O)c1cccc(-c2ccc3nccc(-c4cccc(S(N)(=O)=O)c4)c3c2)c1` [GW867253], for which the “%Inh” value is 0%.

As to `Cc1nnc(-c2ccc(C)c(-c3ccc(C(=O)Nc4ccc(NS(C)(=O)=O)cc4)cc3)c2)o1` [GW702865], the “%Inh” value was determined as 0%. On the same count and under the same terms, for `Cl.Nc1ncnc2occ(-c3ccc(NC(=O)Nc4cc(C(F)(F)F)ccc4F)cc3)c12` [SB-707548] the value was 83%; for `O=C(NCCCN1CCOCC1)c1cccc(Nc2nccc(Nc3ccc(Oc4ccccc4)cc3)n2)c1` [GW663929], 33%; for `O=C(c1ccc(-c2cc(-c3c[nH]nc3-c3ccccn3)ccn2)cc1)N1CCOCC1` [GW812171], 0%.

For `CN1c2ccc(NCc3ccc(F)cc3)cc2-c2c(cnn2C)S1(=O)=O`, the “%Inh” value stood at 24%. On to `Cc1nnc(-c2ccc3ncc(-c4ccc(S(C)=O)cc4)n3c2)o1` (centres unmarked), for which the “%Inh” value is 20%.

For `COc1cc2ncn(-c3cc(OCc4sccc4Cl)c(C(N)=O)s3)c2cc1OC` [GSK448459], the “%Inh” value came to 0%. Same read-out and setting: the figure for `[2H]C([2H])(c1cccc(C(F)(F)F)c1C)n1ccn2c(=O)nc(N3CCOCC3)cc12` [GSK2336394] is 0%.

`Cl.Oc1cccc(Nc2ccnc3cc(-c4ccncc4)ccc23)c1` [GW494601]: the “%Inh” value turned out to be 3%. Turning to `CCc1nc(-c2cccc(C)c2)c(-c2ccnc(NCc3ccccc3)c2)s1`, the “%Inh” value was 18%. On the same count and under the same terms, the figure for `CN(C(=O)c1ccc(-c2cc(-c3c[nH]nc3-c3ccccn3)ccn2)cc1)C1CCOCC1` [GW810083] is 0%; for `O=C(NOCC1CC1)c1ccc(F)c(F)c1Nc1ccc(I)cc1Cl` it is 0%. Same read-out and setting: for `N#Cc1ccc(-c2cc(-c3c[nH]nc3-c3ccccn3)ccn2)cc1` [GW693028] the value was 0%; for `CN1c2ccc(CNc3ccc(F)cc3)cc2-c2c(cnn2C)S1(=O)=O`, 0%; for `O=c1cc(N2CCOCC2)nc2n(Cc3cccc(C(F)(F)F)c3)ccn12` [GSK2297543], 12%.

Consider `O=C(NCCNc1ccnc(Nc2ccc(F)cc2)n1)Nc1ccccc1F` [GSK1379880], for which the “%Inh” value is 0%.

On to `COc1cc2c(cc1OC[C@@H](O)CO)ncc1c3ccc(C#N)cc3[nH]c21`, for which the “%Inh” value was 90%. Still for that read-out and setting: for `CCCCCc1nc2c(N)ncnc2n1CCCCC` [SKF-97255] the value was 0%; for `O=C(Nc1cccc(-c2nn3ncccc3c2-c2ccnc(Nc3cccc(C(F)(F)F)c3)n2)c1)c1c(F)cccc1F` [GSK299495], 0%; for `O=c1cc(N2CCOCC2)nc2n(Cc3cccc4ccccc34)ccn12` [GSK2333389], 3%. Regarding `Cc1c(Cn2c(C)nn3c(=O)cc(N4CCOC(C)C4)nc23)cccc1C(F)(F)F` (centres unmarked) [GSK2344444], the “%Inh” value was 3%.

`O=C1NC(=O)C(N2CCc3ccccc32)=C1c1cccc(Cl)c1` [SB-408010]: the “%Inh” value is listed as 21%. The same measure, in the same setting: the figure for `N#Cc1c(N2CCOCC2)sc(-c2ccn[nH]2)c1-c1ccc(Cl)cc1` is 12%. Take `Cn1cc(-c2ccc3c(c2)CCN3C(=O)Cc2ccccc2Cl)c2c(N)ncnc21` [GSK2608885]: the “%Inh” value is given as 20%.

As to `COc1cc(Nc2nccc(N3CCC(NC(=O)c4cccc(NC(C)=O)c4)C3)n2)cc(OC)c1OC` (centres unmarked) [GSK1379754], the “%Inh” value is given as 6%.

`COc1ccc(S(=O)(=O)NC2CCN(c3cc(C)nc(Nc4cccc(C#N)c4)n3)CC2)cc1.O=C(O)C(F)(F)F` [GSK1653539]: the “%Inh” value came to 0%.

As for `COc1cc2c(cc1OCCN1CCN(C)CC1)ncc1c3ccc(C#N)cc3[nH]c21`, the “%Inh” value was determined as 97.4%. On to `O=C(Nc1n[nH]c2cc(-c3cccc(F)c3)ccc12)C1CC1` [SB-735464], for which the “%Inh” value stood at 0%.

For `Cc1cccc(-c2nc(Nc3ccc4ncsc4c3)c3ccccc3n2)n1` [GW867588], the “%Inh” value was determined as 12%. As to `Nc1nccc(-c2c(-c3ccc(F)cc3)ncn2C2CCN(CC(F)(F)F)CC2)n1` [SB-236560], the “%Inh” value is recorded as 0%. Regarding `COc1ccc(Nc2nccc(N3CCC(NC(=O)Nc4cccc(C(C)=O)c4)C3)n2)cc1` (centres unmarked) [GSK1379731], the “%Inh” value turned out to be 0%.

The record behind these values is paper PMC5540273 (PLoS ONE, 2017).
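Further: KINOMEscan kinase panel screen.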
